According to PubChem BioAssay (NCATS):
Results filed as inconclusive are left out. A call without a number means that no potency is given here. Activity calls are given as the source filed them. Calls follow the shape of the dose curve; as a rule, active = well fitted inhibition curve with a large enough effect; inconclusive = small, poorly fitted or top-dose-only effect; inactive = flat fitted curve, though single readings scatter.

What follows are compounds tested on Zika virus NS2B-NS3 protease (assay: Primary screen GU AMC qHTS for Zika virus inhibitors (AID 1347154; also: nearly all actives have a fitted effect of over 70% in size)). Conditions: Zika NS2B-NS3 unlinked protease, AMC fluorogenic substrate; series mostly up to 54.1 µM.
Summary of the method: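 Unlinked Zika NS2B hydrophilic domain/NS3 protease domain noncovalent complex (25 nM final) in 10 mM Tris-HCl pH 8.0, 0.01% Tween 20, with AMC peptide substrate. Fluorescence (ex 340, em 450 nm) change over 15 min, room temperature; percent inhibition fitted to 4-parameter Hill equation.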
Potency is read from the fitted curve at half-maximal effect.

Question: CCOC(=O)C1=C[C@@]2(CC)CCCN3CCc4c(n1c1ccccc41)[C@H]32 was tested. Which Potency did it give?
Answer: inactive

Question: Which Potency does the source give for O=C1[C@H](Cc2ccc(O)cc2)N2C(=O)CCN(C(=O)NCc3ccccc3)[C@H]2CN1Cc1cccc2ccccc12 here?
Answer: inactive

Question: With CC(C)(C)OC(=O)CN(Cc1ccc(Cl)cc1)Cc1ccc([N+](=O)[O-])s1 as the compound, how does the Potency read?
Answer: inactive

Question: How did the Potency turn out when CCOc1ccc(Cc2cc([C@@H]3O[C@H](CO)[C@@H](O)[C@H](O)[C@@H]3O)ccc2Cl)cc1 was run?
Answer: inactive

Question: Which Potency does the source give for COc1ccc(-c2c(-c3ccc(O)cc3O)n[nH]c2C)cc1 here?
Answer: inactive

Question: For Nc1nccc(-c2ccc3noc(-c4ccc(Cl)cc4)c3c2)n1, which Potency is on record?
Answer: inactive

Question: For CCCCCCCc1ccc(CCc2cccc(O)c2C(=O)O)cc1, which Potency is on record?
Answer: 8.57 µM (active)

Question: Which Potency does the source give for Cc1cc(-c2ccc(CC(=O)Nc3ccc(-c4cccnc4)cc3)cc2)ccn1 here?
Answer: inactive

Question: Which Potency does the source give for C[C@]12CC[C@H](O)CC1=CC[C@@H]1[C@H]2CC[C@]2(C)C(c3cccnc3)=CC[C@H]12 here?
Answer: inactive

Question: Which Potency does the source give for COCCNCCCn1c(C(=O)CF)c(-c2ccc(C)cc2)c2c(N)ncnc21 here?
Answer: inactive

Question: O=C(O)[C@@H](c1ccc(OCc2ccc3ccccc3n2)cc1)C1CCCC1 was tested. Which Potency did it give?
Answer: inactive

Question: CCn1c(-c2nonc2N)nc2c(C#CC(C)(C)O)ncc(OC[C@H]3CCCNC3)c21 was tested. Which Potency did it give?
Answer: inactive

Question: Cc1ccc(NC(=O)c2cccc(C(C)(C)C#N)c2)cc1Nc1ccc2ncn(C)c(=O)c2c1 was tested. Which Potency did it give?
Answer: inactive

Question: For Cc1cc2c(F)c(Oc3ncnn4cc(OC[C@@H](C)O)c(C)c34)ccc2[nH]1, which Potency is on record?
Answer: inactive

Question: For NC(=O)C1CCCc2c1[nH]c1ccc(Cl)cc21 (centres undefined), which Potency is on record?
Answer: inactive

Question: With Cc1cc([C@@H](C)Nc2ccccc2C(=O)O)c2nc(N3CCOCC3)cc(=O)n2c1 as the compound, how does the Potency read?
Answer: inactive

Question: With Nc1cccc(S(=O)(=O)N2CCCN(S(=O)(=O)c3ccc4c(c3)OCCO4)CC2)c1 as the compound, how does the Potency read?
Answer: inactive

Question: Which Potency does the source give for Cc1ccc2c(c1)C(=O)[C@@]1(O)CCN(c3ccccc3)C1=N2 here?
Answer: inactive

Question: CCc1ccc(CCOc2ccc(CC3SC(=O)NC3=O)cc2)nc1 (centres undefined) was tested. Which Potency did it give?
Answer: inactive

Question: How did the Potency turn out when N#Cc1ccc(C(c2ccc(C#N)cc2)n2cncn2)cc1 was run?
Answer: inactive

Question: For CCOc1cc(C=C2C(=O)N(c3ccccc3)N=C2C)cc(Cl)c1OCC(=O)OC, which Potency is on record?
Answer: inactive

Question: Which Potency does the source give for CC(=O)NC(C)c1ccc(Oc2ccc(OC(C)C)cc2)cc1 (centres undefined) here?
Answer: inactive

Question: With CNC(=O)c1ccc(N2C(=S)N(c3ccc(C#N)c(C(F)(F)F)c3)C(=O)C2(C)C)cc1F as the compound, how does the Potency read?
Answer: inactive

Question: Which Potency does the source give for OCCn1cc(-c2cnc3nnn(Cc4ccc5ncccc5c4)c3n2)cn1 here?
Answer: inactive

Question: With Cn1c(=O)c(F)c(Nc2ccc(I)cc2F)c2c(=O)n(C[C@@H](O)CO)cnc21 as the compound, how does the Potency read?
Answer: inactive

Question: Cc1c(CCOc2ccc(C(=O)O)cc2)c2cc(Cl)ccc2n1C(c1ccccc1)c1ccccc1 was tested. Which Potency did it give?
Answer: inactive

Question: How did the Potency turn out when O=S(=O)(N=Cc1c(O)ccc2ccccc12)c1cccs1 was run?
Answer: inactive

Question: c1ccc(-c2nn3c(c2-c2ccnc4cc(OCCN5CCOCC5)ccc24)CCC3)nc1 was tested. Which Potency did it give?
Answer: inactive

Question: For COc1cc2c(cc1OC)CN(CCc1ccc(NC(=O)c3cccc4c(=O)c5cccc(OC)c5[nH]c34)cc1)CC2, which Potency is on record?
Answer: inactive

Question: Which Potency does the source give for CS(=O)(=O)Oc1ccc2c(NC(N)=O)c(C(=O)c3ccc(Cl)cc3Cl)oc2c1 here?
Answer: inactive

Question: COc1ccc2nc(S(=O)Cc3ncc(C)c(OC)c3C)[nH]c2c1 (centres undefined) was tested. Which Potency did it give?
Answer: inactive

Question: For Cc1cc(C=c2sc3nc4ccccc4n3c2=O)c(C)n1-c1ccccc1, which Potency is on record?
Answer: inactive

Question: How did the Potency turn out when O=C(C=Cc1ccc(/C=C/C(=O)Nc2ccc(C3=NCCN3)cc2)cc1)Nc1ccc(C2=NCCN2)cc1 was run?
Answer: inactive

Question: COc1ccc(CC2=NN3C([C@@H](CCc4ccccc4)[C@@H](C)O)=NC(C)C3C(=O)N2)cc1OC (some centres undefined) was tested. Which Potency did it give?
Answer: inactive
